This is an account of results in PubChem BioAssay (NCATS).

Molecules are shown by their SMILES. Several values for one entry are separate records, joined by “and”; a condition that tells them apart may be missing. Equal values may be shown once. Unmarked numbers belong to inactive results. Results filed as inconclusive are left out. Activity calls are given as the source filed them. Unless noted, calls come from the whole dose curve; as a rule, active = well fitted curve in the direction sought with a large enough effect; inconclusive = small, poorly fitted or top-dose-only effect, or another doubt; inactive = no such curve, though single readings can be large; an effect the other way counts as inactive or inconclusive.

Assay [1] deals with Luciferin 4-monooxygenase (Photinus pyralis) (UniProt P08659). In words: Biochemical firefly luciferase enzyme assay for NPC (AID 624030).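 Note: purified P. pyralis luciferase at 10 nM with luciferin and ATP substrate; series mostly up to about 59 µM; 0% = DMSO and -100% = full luciferase inhibition by PTC124 control; nearly all actives have a fitted effect of over 70% in size.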 Summed up:
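Direct inhibition of firefly luciferase enzyme (10 nM final, 50 mM Tris Acetate) assessed by luminescence within 5 minutes. Percent activity scaled between DMSO and PTC124 positive control, with concentration-effect curves classified by fit quality and response.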

Assay [2] deals with Voltage-gated inwardly rectifying potassium channel KCNH2 (Homo sapiens) (UniProt Q12809). In words: qHTS Assay for Small Molecule Inhibitors of the Human hERG Channel Activity (AID 588834).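 Note: top concentration of the series differs between compounds; % is set by controls: 0 for no effect and ±100 for the full control effect; lower thallium flux fluorescence means stronger hERG block; nearly all actives have a fitted effect of over 50% in size.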 Summed up:
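hERG-BacMam U2OS, 2000 cells/well; 0.7X FluxOR loading 1 hr RT dark; cpd ~10 min 37 °C; stim buffer; FDSS fluorescence 2 min @ 1 s; AC50 Hill fit.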
On the technique in general: In qHTS, concentration-response curves come from the screen itself.

A short description of assay [3]: qHTS assay for small molecule activators of the p53 signaling pathway (AID 651743; active = well fitted activation curve with a large enough effect in the signal ratio, not every such curve was filed as active; the % refers to the signal ratio; note: series mostly up to about 92 µM; % of control where 0% means no effect). The settings on record: HCT-116 p53RE-bla, beta-lactamase FRET ratio, 16 h; hits give high values. Summed up:
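Screen for p53 pathway agonists uses stably transfected p53RE-bla HCT-116 cells, 4,000 per well, treated 16 h at 37 C with compounds in DMSO.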

A short description of assay [4]: qHTS assay for small molecule activators of the nuclear factor-kappa B (NF-kB) signaling pathway (AID 651749; active = well fitted activation curve with a large enough effect in the signal ratio; the % refers to the signal ratio; note: series mostly up to about 77 µM; % of control where 0% means no effect). The settings on record: NF-kB-bla ME-180 cells, beta-lactamase FRET ratio, 16 h; hits give high values. The method in brief:
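Stably transfected ME-180 line; NF-kB response element upstream of beta-lactamase. Treatment: compound or DMSO, 16 hr. Detection: fluorescent FRET substrate.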

Assay [5] can be described thus: qHTS assay for small molecule disruptors of the mitochondrial membrane potential - 1 hr assay (AID 651754; calls by dose curve; note: % is set by controls: 0 for no effect and ±100 for the full control effect; nearly all actives have a fitted effect of over 35% in size). The method in brief:
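Steps: seed HepG2 cells and let attach overnight; pin-transfer compound or vehicle; incubate 1 hr at 37C; add Mito-MPS dye for 30 min; read two-channel fluorescence for monomer and aggregate forms.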

Assay [6] is described as follows: qHTS assay for small molecule disruptors of the mitochondrial membrane potential - 5 hr assay (AID 651755; calls by dose curve; note: % is set by controls: 0 for no effect and ±100 for the full control effect; nearly all actives have a fitted effect of over 40% in size). The method in brief: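 HepG2, 2,000 cells/well, overnight attach; cpd or DMSO 5 hr, 37C/5% CO2; Mito-MPS 30 min 37C; fluor 490/535 + 540/590 nm.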
The target of assay [7] is Tumor necrosis factor (Homo sapiens) (UniProt P01375). In words: qHTS assay to identify small molecules that stimulate Tumor Necrosis Factor-alpha (TNF-alpha) secretion (AID 651757; active = well fitted curve in the direction sought with a large enough effect in the signal ratio; the % refers to the signal ratio; note: 0% is about no effect). Summed up:
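Secreted TNF-alpha from compound-treated THP-1 cells (17 hrs, 37 C) was quantified with a homogeneous time-resolved fluorescence antibody assay.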

Assay [8] in a line: qHTS assay to identify small molecules that stimulate interleukin-8 (IL-8) secretion (AID 651758; active = well fitted activation curve with a large enough effect in the signal ratio; the % refers to the signal ratio; note: 0% is about no effect). Summed up:
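Secreted IL-8 measured by TR-FRET sandwich (cryptate and XL665 antibodies) from THP-1 cells exposed to compound overnight (16 hrs, 37 C).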

Assay [9] in a line: qHTS assay for environmental chemicals that activate the Aryl hydrocarbon Receptor (AhR) signaling pathway (AID 651777). Note: % of control where 0% means no effect; nearly all actives have a fitted effect of over 15% in size. To be noted: 1A2-DRE human hepatoma cells, luciferase, 24 h; hits give high values. Summed up: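 Luminescence (One-Glo, 30 min, room temperature) reports AhR-driven luciferase in stably transfected human hepatoma cells bearing DRE and CYP1A2 promoter. Cells (1,200/well) were treated with compound for 24 hr at 37 C in qHTS format.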

Assay [10] concerns the target Peroxisome proliferator-activated receptor alpha (Homo sapiens) (UniProt Q07869). In words: qHTS assay for small molecule agonists of the peroxisome proliferator-activated receptor alpha (PPARalpha) signaling pathway (AID 651778). Note: % of control where 0% means no effect. To be noted: PathHunter PPARalpha complementation, chemiluminescence, 6 h; max response: hits give high values. The method in brief:
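Chemiluminescence from complemented enzyme reported PPARalpha activation in cells after 6 hr of compound treatment at 37 C. The detection reagent was incubated for 60 min at room temperature, and compounds were scored as agonists.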

Assay [11] addresses Thyroid hormone receptor beta (Homo sapiens) (UniProt P10828). In words: qHTS assay for small molecule antagonists of thyroid hormone receptor beta signaling (AID 588547; active = well fitted inhibition curve with a large enough effect in the signal ratio, with a control signal flat, not every such curve was filed as active; the % refers to the signal ratio;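 note: cells stimulated with 0.4 nM T3 agonist during compound exposure; series mostly up to about 77 µM; % is set by controls: 0 for no effect and ±100 for the full control effect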). To be noted: TR-UAS-bla HEK293, beta-lactamase ratio, antagonist mode, 18 h. The method in brief:
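Inhibition of T3-driven (0.4nM final) beta-lactamase reporter activity was measured over 0.59 nM to 92 uM compound after 18 h at 37 C. The cells were GripTite HEK293 TR-UAS-bla in charcoal/dextran-stripped serum, with CCF4 ratio read-out and IC50 from Hill fits.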

A short description of assay [12]: qHTS assay for small molecule agonists of the antioxidant response element (ARE) signaling pathway (AID 651741; active = well fitted activation curve with a large enough effect in the signal ratio; the % refers to the signal ratio; note: % of control where 0% means no effect). The method in brief:
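Seeding 2,000 ARE-bla HepG2 cells per well preceded a 5 h incubation at 37 C/5% CO2 and a 16 h compound exposure at 37 C. Beta-lactamase reporter activity was then quantified by fluorescence after 2 h with LiveBLAzer B/G FRET substrate.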

Peroxisome proliferator-activated receptor alpha (Homo sapiens), sequence (Q07869 whole entry, looked up): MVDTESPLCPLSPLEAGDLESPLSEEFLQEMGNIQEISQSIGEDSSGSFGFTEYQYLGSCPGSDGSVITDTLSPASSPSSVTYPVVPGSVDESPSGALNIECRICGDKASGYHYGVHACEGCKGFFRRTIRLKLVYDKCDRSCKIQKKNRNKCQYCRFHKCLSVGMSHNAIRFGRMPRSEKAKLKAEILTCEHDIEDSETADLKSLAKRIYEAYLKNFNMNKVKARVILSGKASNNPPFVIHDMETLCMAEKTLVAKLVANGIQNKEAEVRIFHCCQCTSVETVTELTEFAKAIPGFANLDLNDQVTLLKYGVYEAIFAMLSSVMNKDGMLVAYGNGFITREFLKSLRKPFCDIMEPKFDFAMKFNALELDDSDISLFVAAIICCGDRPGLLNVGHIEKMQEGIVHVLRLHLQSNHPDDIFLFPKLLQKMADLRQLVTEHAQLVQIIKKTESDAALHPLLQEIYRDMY
Luciferin 4-monooxygenase (Photinus pyralis), sequence (P08659 whole entry, looked up): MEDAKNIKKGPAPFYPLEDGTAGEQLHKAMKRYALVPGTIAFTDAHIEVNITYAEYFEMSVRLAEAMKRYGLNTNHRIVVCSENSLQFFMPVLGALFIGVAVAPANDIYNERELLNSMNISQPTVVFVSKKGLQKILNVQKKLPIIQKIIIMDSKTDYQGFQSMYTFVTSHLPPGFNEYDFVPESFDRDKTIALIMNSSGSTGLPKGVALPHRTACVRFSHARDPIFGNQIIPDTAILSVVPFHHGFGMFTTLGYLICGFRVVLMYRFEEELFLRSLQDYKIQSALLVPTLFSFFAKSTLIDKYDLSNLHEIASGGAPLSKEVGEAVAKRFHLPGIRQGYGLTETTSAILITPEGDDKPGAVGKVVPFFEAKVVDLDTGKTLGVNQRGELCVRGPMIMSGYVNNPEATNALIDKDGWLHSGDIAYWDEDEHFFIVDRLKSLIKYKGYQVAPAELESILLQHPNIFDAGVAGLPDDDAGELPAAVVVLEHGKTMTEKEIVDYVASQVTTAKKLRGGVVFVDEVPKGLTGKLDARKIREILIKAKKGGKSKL
Tumor necrosis factor (Homo sapiens), sequence (P01375 whole entry, looked up): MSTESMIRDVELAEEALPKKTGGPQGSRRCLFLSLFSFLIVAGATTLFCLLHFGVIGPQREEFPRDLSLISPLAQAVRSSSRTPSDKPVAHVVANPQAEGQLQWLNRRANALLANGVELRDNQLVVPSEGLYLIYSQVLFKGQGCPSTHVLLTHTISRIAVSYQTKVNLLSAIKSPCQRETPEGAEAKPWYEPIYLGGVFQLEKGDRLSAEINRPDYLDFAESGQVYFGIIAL
Voltage-gated inwardly rectifying potassium channel KCNH2 (Homo sapiens), sequence (Q12809 whole entry, looked up): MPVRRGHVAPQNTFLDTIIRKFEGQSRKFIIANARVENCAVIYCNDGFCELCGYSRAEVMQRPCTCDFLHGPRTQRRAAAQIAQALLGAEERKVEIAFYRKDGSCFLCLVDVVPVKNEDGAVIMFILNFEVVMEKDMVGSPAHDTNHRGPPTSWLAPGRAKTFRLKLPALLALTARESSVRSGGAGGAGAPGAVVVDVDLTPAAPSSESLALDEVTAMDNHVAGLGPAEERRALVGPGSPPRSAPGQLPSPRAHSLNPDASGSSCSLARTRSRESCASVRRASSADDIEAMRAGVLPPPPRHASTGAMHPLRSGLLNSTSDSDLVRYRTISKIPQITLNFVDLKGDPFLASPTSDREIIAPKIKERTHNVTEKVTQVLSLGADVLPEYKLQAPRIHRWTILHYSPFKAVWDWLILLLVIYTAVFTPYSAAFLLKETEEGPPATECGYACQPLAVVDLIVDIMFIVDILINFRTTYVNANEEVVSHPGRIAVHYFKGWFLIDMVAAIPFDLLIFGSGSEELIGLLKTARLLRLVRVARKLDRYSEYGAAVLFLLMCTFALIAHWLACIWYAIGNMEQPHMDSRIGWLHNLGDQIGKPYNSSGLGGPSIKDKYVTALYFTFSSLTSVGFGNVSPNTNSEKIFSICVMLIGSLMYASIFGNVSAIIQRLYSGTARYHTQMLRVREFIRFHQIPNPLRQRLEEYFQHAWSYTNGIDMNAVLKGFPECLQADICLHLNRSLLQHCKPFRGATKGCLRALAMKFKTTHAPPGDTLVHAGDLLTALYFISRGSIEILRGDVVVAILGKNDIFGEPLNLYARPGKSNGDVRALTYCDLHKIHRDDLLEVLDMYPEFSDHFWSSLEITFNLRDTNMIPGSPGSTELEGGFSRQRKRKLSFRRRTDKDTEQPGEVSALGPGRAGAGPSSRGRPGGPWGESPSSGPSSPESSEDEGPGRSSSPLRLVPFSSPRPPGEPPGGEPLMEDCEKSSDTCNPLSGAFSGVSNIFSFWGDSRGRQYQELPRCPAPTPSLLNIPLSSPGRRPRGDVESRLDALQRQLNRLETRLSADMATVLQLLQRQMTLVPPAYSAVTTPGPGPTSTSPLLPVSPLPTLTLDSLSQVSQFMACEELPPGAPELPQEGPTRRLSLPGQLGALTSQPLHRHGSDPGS
Thyroid hormone receptor beta (Homo sapiens), sequence (P10828 whole entry, looked up): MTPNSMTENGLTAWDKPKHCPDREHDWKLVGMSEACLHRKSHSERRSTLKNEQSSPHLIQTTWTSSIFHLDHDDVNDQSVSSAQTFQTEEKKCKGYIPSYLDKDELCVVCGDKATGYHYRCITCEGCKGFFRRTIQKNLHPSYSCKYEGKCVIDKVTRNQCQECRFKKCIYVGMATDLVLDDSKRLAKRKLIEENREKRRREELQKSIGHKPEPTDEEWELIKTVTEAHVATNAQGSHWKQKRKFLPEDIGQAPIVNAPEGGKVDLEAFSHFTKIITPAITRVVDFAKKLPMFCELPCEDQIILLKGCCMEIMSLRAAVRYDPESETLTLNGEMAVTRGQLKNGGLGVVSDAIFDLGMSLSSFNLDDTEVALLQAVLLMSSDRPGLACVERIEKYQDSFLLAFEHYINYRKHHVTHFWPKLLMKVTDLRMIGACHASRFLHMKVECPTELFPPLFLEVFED

Regarding `O=P(O)(O)C(O)(Cc1cnc2ccccn12)P(=O)(O)O`, the Potency result in assay [1] was “inactive”.
With `CC1=C(C(=O)OCCN(Cc2ccccc2)c2ccccc2)C(c2cccc([N+](=O)[O-])c2)C(P2(=O)OCC(C)(C)CO2)=C(C)N1` (stereo not given), the Potency result in assay [1] was “inactive”.
Same read-out and setting: the same measure for `C[C@H](/C=C/[C@H](C)C(C)(C)O)[C@H]1CC[C@H]2/C(=C/C=C3C[C@@H](O)C[C@H](O)C3)CCC[C@]12C`: “inactive”; for `CCN1CCCC1CNC(=O)c1cc(S(=O)(=O)CC)ccc1OC` (stereo not given): “inactive”.
Consider `O=C(O)CC(O)(CC(=O)O)C(=O)O`, for which the call in [2], in [5], in assay [6], in assay [7] and in [8] was inactive. Further, in [1], the Potency result was “inactive”. Besides, the activation in assay [3] was -3% and -0.0659% and -0.0181%; in assay [4] it was -0.675% and 0.892% and -1.06%; in [9], 0.406% and -1.76% and 1.69%. In [10], the max response is -3.03% and 0.0721% and -1.17%.
In the case of `CCCCCCCCCCCCCCCCCC(=O)OCCO`, the Potency entry in [1] was “inactive”.
For the molecule `CN(C)CCOc1ccccc1Cc1ccccc1` (tested in a mixture with another compound), in assay [1], the Potency entry is “inactive”.
For the molecule `CCCCCCCCCC(=O)O`, the activity change % (negative = inhibition) in [11] is 17.7%. The molecule was classed as inactive in assay [2] and in [7]. The Potency result in assay [1] and in [12] was “inactive” in each case. Further, the activation is -0.571% and 9.23% in assay [3]; -1.38% and -1.03% in [4]. For the same molecule, in [10], the max response is 5.25% and -0.468%.
In the case of `CCOC(=O)[C@H](CCc1ccccc1)N[C@H]1CCCN2CCC[C@@H](C(=O)O)N2C1=O`, the Potency entry in assay [1] is “inactive”.
